# Results: the supplement of paper PMC8728848
# Shown is part of a subset that was picked to be rich in the strongest signals.
# B1: AT1G80310(18) (Arabidopsis thaliana), Q0WP36 (protein)
# chain: METTTTPLLPGDRSRCGWLRRRLRLKNPLSSELSGAVGDLGTFIPIVLTLTLVSNLDLSTTLIFTGFYNIATGLLFDIPMPVQPMKSIAAVAVSESPHLTPSQIAAAGASTAATLLLLGATGAMSFLYNIIPLPVVRGVQLSQGLQFAFTAIKYVRFNYDTATLKPSSSPRIWLGLDGLILALAALLFIILSTGSGNDREAEDGDLAETSSNESQSRRRRLRLLSSIPSALIVFALGLVLCFIRDPSIFKDLKFGPSKFHILRISWDDWKIGFLRAAIPQIPLSVLNSVIAVCKLSNDLFDKELSATTVSISVGVMNLIGCWFGAMPVCHGAGGLAGQYRFGARSGLSVIFLGIGKLIVGLVFGNSFVRILSQFPIGILGVLLLFAGIELAMASKDMNSKEDSFIMLVCAAVSMTGSSAALGFGCGVVLYLLLKLRTLDCSSVTLFSRSSDESQVDSEAAPRDV
# How the values were obtained:
# Assay in all cases: glycan array binding signal (z-score within array); higher = stronger binding
# Settings in all cases: glycan notation: IUPAC condensed, linker removed
# [1] = biological target: Gal(b1-4)GlcNAc(b1-3)Gal(b1-4)GlcNAc(b1-6)[Gal(b1-3)]GalNAc
# Outline: (§1)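 Negative Z-scores can be read as non-binding. The Z-score is calculated within each array and then averaged across arrays of one protein sequence at different concentrations or buffers and across linkers. Arrays, 3228 in all, were curated from the Consortium for Functional Glycomics database and kept only where the protein sequence was available.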
# [2] = biological target: Gal3S(b1-4)[Fuc(a1-3)]GlcNAc6S
# Outline: as §1
# Gal3S6S(b1-4)GlcNAc6S = biological target: Gal3S6S(b1-4)GlcNAc6S
# Outline: as §1
# Gal6P(b1-4)GlcNAc = biological target: Gal6P(b1-4)GlcNAc
# Outline: as §1
# GalNAc(b1-4)GlcNAc = biological target: GalNAc(b1-4)GlcNAc
# Outline: as §1
# GalNAc4S6S(b1-4)GlcNAc = biological target: GalNAc4S6S(b1-4)GlcNAc
# Outline: as §1
# GalNAc6S(b1-4)GlcNAc = biological target: GalNAc6S(b1-4)GlcNAc
# Outline: as §1
# Glc(b1-4)Glc = biological target: Glc(b1-4)Glc
# Outline: as §1
# [3] = biological target: GlcNAc(a1-4)Gal(b1-4)GlcNAc
# Outline: as §1
# [4] = biological target: GlcNAc(a1-4)Gal(b1-4)GlcNAc(b1-3)Gal(b1-4)GlcNAc(b1-3)Gal(b1-4)GlcNAc
# Outline: as §1
# [5] = biological target: GlcNAc(b1-3)Gal(b1-4)GlcNAc(b1-3)Gal(b1-4)GlcNAc
# Outline: as §1
# [6] = biological target: GlcNAc(b1-3)Gal(b1-4)GlcNAc(b1-3)Gal(b1-4)GlcNAc(b1-2)Man(a1-3)[GlcNAc(b1-3)Gal(b1-4)GlcNAc(b1-3)Gal(b1-4)GlcNAc(b1-2)Man(a1-6)]Man(b1-4)GlcNAc(b1-4)[Fuc(a1-6)]GlcNAc
# Outline: as §1
# [7] = biological target: GlcNAc(b1-6)Gal(b1-4)GlcNAc
# Outline: as §1
# [8] = biological target: GlcNAc6S(b1-3)Gal(b1-4)GlcNAc
# Outline: as §1
# [9] = biological target: Man(a1-2)Man(a1-3)[Man(a1-2)Man(a1-6)]Man
# Outline: as §1
# [10] = biological target: Man(a1-2)Man(a1-6)[Man(a1-3)]Man(a1-6)[Man(a1-2)Man(a1-2)Man(a1-3)]Man
# Outline: as §1
# [11] = biological target: Man(a1-3)[Man(a1-6)]Man(b1-4)GlcNAc(b1-4)[Fuc(a1-6)]GlcNAc
# Outline: as §1
# [12] = biological target: Neu5Ac(a2-3)Gal(b1-3)GalNAc
# Outline: as §1
# [13] = biological target: Neu5Ac(a2-3)Gal(b1-3)GalNAc(b1-4)[Neu5Ac(a2-3)]Gal(b1-4)Glc
# Outline: as §1
# [14] = biological target: Neu5Ac(a2-3)Gal(b1-3)GalNAc(b1-4)[Neu5Ac(a2-8)Neu5Ac(a2-3)]Gal(b1-4)Glc
# Outline: as §1
# [15] = biological target: Neu5Ac(a2-3)Gal(b1-4)GlcNAc(b1-2)Man(a1-3)[Neu5Ac(a2-3)Gal(b1-4)GlcNAc(b1-2)Man(a1-6)]Man(b1-4)GlcNAc(b1-4)[Fuc(a1-6)]GlcNAc
# Outline: as §1
# [16] = biological target: Neu5Ac(a2-3)Gal(b1-4)GlcNAc(b1-3)Gal(b1-4)GlcNAc
# Outline: as §1
# [17] = biological target: Neu5Ac(a2-6)Gal(b1-4)GlcNAc(b1-2)Man
# Outline: as §1
# [18] = biological target: Neu5Ac(a2-6)Gal(b1-4)GlcNAc(b1-2)Man(a1-6)[Man(a1-3)]Man(b1-4)GlcNAc(b1-4)GlcNAc
# Outline: as §1
# [19] = biological target: Neu5Ac(a2-6)Gal(b1-4)GlcNAc(b1-3)Gal(b1-3)GlcNAc
# Outline: as §1
# [20] = biological target: Neu5Ac(a2-6)GalNAc(b1-4)GlcNAc6S
# Outline: as §1
# [21] = biological target: Neu5Ac(a2-8)Neu5Ac(a2-3)Gal(b1-3)GalNAc(b1-4)[Neu5Ac(a2-3)]Gal(b1-4)Glc
# Outline: as §1
# [22] = biological target: Neu5Ac(a2-8)Neu5Ac(a2-8)Neu5Ac(a2-8)Neu5Ac(a2-3)[GalNAc(b1-4)]Gal(b1-4)Glc
# Outline: as §1
# [23] = biological target: Neu5Ac9Ac(a2-3)Gal(b1-3)GlcNAc
# Outline: as §1
# Neu5Gc(a2-6)GalNAc = biological target: Neu5Gc(a2-6)GalNAc
# Outline: as §1
binder,measurement,setting,value
B1,glycan array binding signal (z-score),[1],-0.516
same,glycan array binding signal (z-score),[2],-0.286
same,glycan array binding signal (z-score),Gal3S6S(b1-4)GlcNAc6S,0.953
same,glycan array binding signal (z-score),Gal6P(b1-4)GlcNAc,0.119
same,glycan array binding signal (z-score),GalNAc(b1-4)GlcNAc,3.09
same,glycan array binding signal (z-score),GalNAc4S6S(b1-4)GlcNAc,3.56
same,glycan array binding signal (z-score),GalNAc6S(b1-4)GlcNAc,2.89
same,glycan array binding signal (z-score),Glc(b1-4)Glc,1.3
same,glycan array binding signal (z-score),[3],-0.622
same,glycan array binding signal (z-score),[4],0.229
same,glycan array binding signal (z-score),[5],-0.512
same,glycan array binding signal (z-score),[6],1.31
same,glycan array binding signal (z-score),[7],-0.608
same,glycan array binding signal (z-score),[8],0.436
same,glycan array binding signal (z-score),[9],-0.796
same,glycan array binding signal (z-score),[10],-0.243
same,glycan array binding signal (z-score),[11],-0.517
same,glycan array binding signal (z-score),[12],0.654
same,glycan array binding signal (z-score),[13],-0.383
same,glycan array binding signal (z-score),[14],4.16
same,glycan array binding signal (z-score),[15],-0.895
same,glycan array binding signal (z-score),[16],-0.967
same,glycan array binding signal (z-score),[17],-0.534
same,glycan array binding signal (z-score),[18],-0.892
same,glycan array binding signal (z-score),[19],-0.646
same,glycan array binding signal (z-score),[20],-0.543
same,glycan array binding signal (z-score),[21],-0.86
same,glycan array binding signal (z-score),[22],-0.09
same,glycan array binding signal (z-score),[23],-0.052
same,glycan array binding signal (z-score),Neu5Gc(a2-6)GalNAc,0.551
